Bioassay records: PubChem BioAssay, National Center for Advancing Translational Sciences (NCATS)
Only some compounds are listed: those with a hit (about 4.2% of all), similar ones and a draw of the others.
ALOX12 inh = inhibitors of human 12S-lipoxygenase ALOX12 | purified 12hLO, xylenol orange hydroperoxide absorbance | 580,000 tested, 1.1% active | P18054 | Potency, µM (series often up to 108 µM), for the others: top-dose activity change, negative = inhibition, most hits filed as inhibitors; also: potency is read from the fitted curve at half-maximal effect; % is scaled to controls: 0 for no effect and ±100 for the full control effect
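Purified human 12hLO at 150 nM in 25 mM Hepes, 0.01% Triton X-100, pH 7.0, preincubated 15 min at room temperature with compound. Reaction started with 40 uM arachidonic acid, 30 min at room temperature. Hydroperoxide measured by Fe-xylenol orange, 573/405 nm absorbance ratio.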
Sfp PPTase inh = inhibitors of Bacillus subtilis Sfp phosphopantetheinyl transferase; Potency, µM, inactives show largest response in the series, negative = inhibition, most hits filed as inhibitors; Biochemical Sfp PPTase activity, qHTS; Q9F4F7; 310,000 tested, 3.5% active;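 also: the enzyme is Sfp with the accession as filed and its product quenches rhodamine fluorescence; potency is read from the fitted curve at half-maximal effect; 0% = enzyme reaction without inhibitor and -100% = no enzyme wells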
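Sfp 15 nM + cpd, 15 min RT; start w/ rhodamine-CoA 5 uM, BHQ-2-YbbR 12.5 uM (final); 50 mM Hepes pH 7.6, 10 mM MgCl2, 0.01% NP-40, 0.01% BSA; read 525/598 nm at 0 and 30 min.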
VDR inh = inhibitors of human vitamin D receptor. P11473. Potency, µM, for the others: max response, negative = inhibition, actives largely listed as inhibitors. AID 504847. VDR-SRC2-3 peptide fluorescence polarization, 2 h. 400,000 tested, 0.93% active; also: potency is read from the fitted curve at half-maximal effect; % is scaled to controls: 0 for no effect and ±100 for the full control effect
Target sequence (P11473 whole entry, looked up): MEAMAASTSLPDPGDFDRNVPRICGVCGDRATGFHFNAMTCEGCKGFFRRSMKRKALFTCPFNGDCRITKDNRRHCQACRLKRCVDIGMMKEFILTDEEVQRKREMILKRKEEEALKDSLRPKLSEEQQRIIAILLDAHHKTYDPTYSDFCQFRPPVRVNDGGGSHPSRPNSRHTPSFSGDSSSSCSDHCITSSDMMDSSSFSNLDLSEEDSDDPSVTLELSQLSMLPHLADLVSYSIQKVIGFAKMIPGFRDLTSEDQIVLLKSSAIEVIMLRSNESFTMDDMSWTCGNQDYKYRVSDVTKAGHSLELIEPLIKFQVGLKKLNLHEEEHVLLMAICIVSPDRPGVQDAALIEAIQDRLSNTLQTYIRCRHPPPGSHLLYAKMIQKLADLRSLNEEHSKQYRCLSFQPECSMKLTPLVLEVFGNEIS
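After 23 nl compound addition and a short centrifugation, plates sat for 2 hours at ambient temperature; polarization of fluorescence then indicated loss of VDR binding to peptide SRC2-3.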
PLK1 PBD block = PLK1 (human) polo-box domain binding inhibition; P53350; Plk1 PBD binding of FITC phosphopeptide, fluorescence polarization; Potency, µM, for inactives: max response, negative = inhibition, usual class: inhibitors; 360,000 tested, 2.8% active; also: potency is read from the fitted curve at half-maximal effect; series mostly up to about 57 µM; % is scaled to controls: 0 for no effect and ±100 for the full control effect; nearly all actives have a fitted effect of over 65% in size
USP1-UAF1 confirm = validation of human USP1/UAF1 inhibitors; 50 tested, 50% active; AID 540327; shares compounds with VDR inh; Ub-Rhodamine cleavage, fluorescence kinetic read; Potency, µM (top dose mostly 56.8 µM), for inactives: top-dose activity change, negative = inhibition, most hits filed as inhibitors
VDR confirm = inhibits human vitamin D receptor, primary hit validation. AID 602199. 840 tested, 89% active. Potency, µM, hits mostly inhibitors. shares compounds with VDR inh. VDR-coactivator inhibition assay, qHTS confirmation; also: potency is read from the fitted curve at half-maximal effect
VDR FP fluor = VDR (human) coactivator binding inhibition, fluorescein polarization; 840 tested, 48% active; VDR-coactivator binding, fluorescein fluorescence polarization; Potency, µM (highest dose often 57.1 µM), without a hit: at the top dose activity change, negative = inhibition, actives largely listed as inhibitors; shares compounds with VDR inh; also: potency is read from the fitted curve at half-maximal effect
VDR bla reporter = confirmation of human vitamin D receptor inhibitors in reporter cells; AID 602202; Potency, µM (top dose mostly 46.1 µM), for the others: at the top dose activity change, negative = inhibition, most hits filed as inhibitors; shares compounds with VDR inh; VDR beta-lactamase reporter cells, FRET ratio; cells co-treated with VDR agonist LG190178; 840 tested, 23% active; also: potency is read from the fitted curve at half-maximal effect; % is scaled to controls: 0 for no effect and ±100 for the full control effect
VDR cytotox = cell toxicity, VDR inhibitor hit counter-screen. shares compounds with VDR inh. cytotoxicity counter-screen, cell viability, qHTS. Potency, µM (titrated, usually from 48.3 µM), for the others: top-dose activity change, negative = cytotoxicity, usual class: cytotoxic. 840 tested, 18% active;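 also: potency is read from the fitted curve at half-maximal effect; plate controls were DMSO for no effect and high-concentration cycloheximide for full effect; nearly all actives have a fitted effect of over 75% in size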
Active calls of the source: *. Calls follow the shape of the dose curve; as a rule, active = well fitted curve in the direction sought with a large enough effect; inconclusive = small, poorly fitted or top-dose-only effect, or another doubt; inactive = no such curve, though single readings can be large; an effect the other way counts as inactive or inconclusive.

For CN1CCC(O)(c2cccs2)C(C(=O)c2cccs2)C1 (configuration not stated) the results were ALOX12 inh 7%, Sfp PPTase inh -21%, VDR inh inconclusive, PLK1 PBD block 27µM*, VDR confirm 20*, VDR FP fluor 25µM*, VDR bla reporter inconclusive and VDR cytotox inconclusive.
Screening C[C@@]12CCC(OS(=O)(=O)O)C[C@@H]1CCC1C2CC[C@]2(C)C(=O)CCC12 (some centres not stated) returned ALOX12 inh 12%, Sfp PPTase inh 30% and VDR inh -14%.
Screening CN1CCN(C(=O)COc2ccc(S(=O)(=O)Nc3ccc(F)cc3)cc2)CC1 returned ALOX12 inh -5%, Sfp PPTase inh 7%, VDR inh -3% and PLK1 PBD block -4%.
For CN(C)c1ccc(/C=C/[N+](=O)[O-])cc1 the results were ALOX12 inh 2%, Sfp PPTase inh -9%, VDR inh inconclusive, PLK1 PBD block -4%, VDR confirm inconclusive, VDR FP fluor 86%, VDR bla reporter 0% and VDR cytotox 5%.
For O=C1NC(=O)C(=Cc2ccc(-c3ccc(S(=O)(=O)N4CCOCC4)cc3)o2)C(=O)N1 the results were ALOX12 inh 0%, Sfp PPTase inh 8.9µM*, VDR inh 22µM*, PLK1 PBD block 2.7µM*, VDR confirm 19*, VDR FP fluor inconclusive, VDR bla reporter 34% and VDR cytotox -9%.
For CNCCc1ccccc1 the results were Sfp PPTase inh 3%.
Screening O=C1NC(=O)N(Cc2ccc(F)cc2)C(=O)/C1=C/c1cccs1 returned ALOX12 inh 35%, Sfp PPTase inh 45µM*, VDR inh 50µM*, PLK1 PBD block 0.75µM*, VDR confirm 12*, VDR FP fluor inconclusive, VDR bla reporter -12% and VDR cytotox -38%.
Screening COc1ccc(-n2c(=S)[nH]c3c(sc(=S)n3-c3ccccc3)c2=O)c(OC)c1 returned ALOX12 inh 55%, Sfp PPTase inh 14µM*, VDR inh 35µM*, PLK1 PBD block 2.4µM*, VDR confirm 3.4*, VDR FP fluor inconclusive, VDR bla reporter 26% and VDR cytotox 20%.
`CC(C)NC(=O)NC(=O)C(C)Cl` (configuration not stated) gave ALOX12 inh 14%.
For O=[N+]([O-])/C=C/c1cn(Cc2ccc(Cl)cc2)c2ccccc12 the results were ALOX12 inh inconclusive, Sfp PPTase inh -12%, VDR inh 25µM*, PLK1 PBD block -25%, VDR confirm 11*, VDR FP fluor inconclusive, VDR bla reporter inconclusive and VDR cytotox inconclusive.
O=C(Nc1ccc(Cl)c(Cl)c1)c1ccco1 was read as ALOX12 inh 66%, Sfp PPTase inh 7%, VDR inh 2% and PLK1 PBD block -4%.
`O=c1oc(Cl)c(Cl)c2ccccc12` gave ALOX12 inh 8%, Sfp PPTase inh 35µM*, VDR inh 25µM*, PLK1 PBD block 0.34µM*, USP1-UAF1 confirm 7.4µM*, VDR confirm 5*, VDR FP fluor inconclusive, VDR bla reporter inconclusive and VDR cytotox 17µM*.
